# Target: CaNbp2
# Experiment: SPOT peptide array binding signal intensity (averaged, normalized) (arbitrary units (background-subtracted, floor 0; scale differs between SH3 domains)); higher = stronger binding of the SH3 domain to the peptide
# Summary of the method: (§1)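 Binding signal refers to normalized, background-subtracted spot intensity averaged over replicates, expressed in arbitrary units that differ between domains. GST-fused SH3 domains from four yeast species were incubated at 10 μg/ml overnight at 4°C on cellulose membranes of synthetic 15-mer peptides with cysteines replaced by serines. Bound protein was detected with anti-GST antibody, an HRP anti-mouse secondary and luminol, and quantified with Genespotter.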
row,Binder,SPOT peptide array binding signal intensity
1,NQARKPFLLPATELS,100

# Target: CaRvs167
# Experiment: as above
# Summary of the method: as §1
row,Binder,SPOT peptide array binding signal intensity
1,NQARKPFLLPATELS,0.333

# Target: CaRvs167-3
# Experiment: as above
# Summary of the method: as §1
row,Binder,SPOT peptide array binding signal intensity
1,NQARKPFLLPATELS,4.5

# Target: CaSho1
# Experiment: as above
# Summary of the method: as §1
row,Binder,SPOT peptide array binding signal intensity
1,NQARKPFLLPATELS,28.5

# Target: CaSla1-D1-D2
# Experiment: as above
# Summary of the method: as §1
row,Binder,SPOT peptide array binding signal intensity
1,NQARKPFLLPATELS,≤ 0

# Target: CaSla1-D3
# Experiment: as above
# Summary of the method: as §1
row,Binder,SPOT peptide array binding signal intensity
1,NQARKPFLLPATELS,≤ 0

# Target: ScAbp1
# Experiment: as above
# Summary of the method: as §1
row,Binder,SPOT peptide array binding signal intensity
1,NQARKPFLLPATELS,59.5

# Target: ScBbc1
# Experiment: as above
# Summary of the method: as §1
row,Binder,SPOT peptide array binding signal intensity
1,NQARKPFLLPATELS,3.75

# Target: ScBem1-D1
# Experiment: as above
# Summary of the method: as §1
row,Binder,SPOT peptide array binding signal intensity
1,NQARKPFLLPATELS,3.5

# Target: ScBzz1-D1
# Experiment: as above
# Summary of the method: as §1
row,Binder,SPOT peptide array binding signal intensity
1,NQARKPFLLPATELS,13

# Target: ScBzz1-D2
# Experiment: as above
# Summary of the method: as §1
row,Binder,SPOT peptide array binding signal intensity
1,NQARKPFLLPATELS,6.5

# Target: ScCyk3
# Experiment: as above
# Summary of the method: as §1
row,Binder,SPOT peptide array binding signal intensity
1,NQARKPFLLPATELS,8

# Target: ScFus1
# Experiment: as above
# Summary of the method: as §1
row,Binder,SPOT peptide array binding signal intensity
1,NQARKPFLLPATELS,15

# Target: ScHof1
# Experiment: as above
# Summary of the method: as §1
row,Binder,SPOT peptide array binding signal intensity
1,NQARKPFLLPATELS,0.5

# Target: ScHse1
# Experiment: as above
# Summary of the method: as §1
row,Binder,SPOT peptide array binding signal intensity
1,NQARKPFLLPATELS,1630

# Target: ScLsb1
# Experiment: as above
# Summary of the method: as §1
row,Binder,SPOT peptide array binding signal intensity
1,NQARKPFLLPATELS,23.5

# Target: ScLsb2
# Experiment: as above
# Summary of the method: as §1
row,Binder,SPOT peptide array binding signal intensity
1,NQARKPFLLPATELS,≤ 0

# Target: ScLsb3
# Experiment: as above
# Summary of the method: as §1
row,Binder,SPOT peptide array binding signal intensity
1,NQARKPFLLPATELS,≤ 0

# Target: ScLsb4
# Experiment: as above
# Summary of the method: as §1
row,Binder,SPOT peptide array binding signal intensity
1,NQARKPFLLPATELS,≤ 0

# Target: ScMyo3
# Experiment: as above
# Summary of the method: as §1
row,Binder,SPOT peptide array binding signal intensity
1,NQARKPFLLPATELS,≤ 0

# Target: ScMyo5
# Experiment: as above
# Summary of the method: as §1
row,Binder,SPOT peptide array binding signal intensity
1,NQARKPFLLPATELS,≤ 0

# Target: ScNbp2
# Experiment: as above
# Summary of the method: as §1
row,Binder,SPOT peptide array binding signal intensity
1,NQARKPFLLPATELS,≤ 0

# Target: ScPex13
# Experiment: as above
# Summary of the method: as §1
row,Binder,SPOT peptide array binding signal intensity
1,NQARKPFLLPATELS,≤ 0

# Target: ScRvs167
# Experiment: as above
# Summary of the method: as §1
row,Binder,SPOT peptide array binding signal intensity
1,NQARKPFLLPATELS,4.67

# Target: ScSho1
# Experiment: as above
# Summary of the method: as §1
row,Binder,SPOT peptide array binding signal intensity
1,NQARKPFLLPATELS,105

# Target: ScSla1-D1-D2
# Experiment: as above
# Summary of the method: as §1
row,Binder,SPOT peptide array binding signal intensity
1,NQARKPFLLPATELS,≤ 0

# Target: ScSla1-D3
# Experiment: as above
# Summary of the method: as §1
row,Binder,SPOT peptide array binding signal intensity
1,NQARKPFLLPATELS,8

# Target: SpAbp1-D1
# Experiment: as above
# Summary of the method: as §1
row,Binder,SPOT peptide array binding signal intensity
1,NQARKPFLLPATELS,34

# Target: SpBbc1
# Experiment: as above
# Summary of the method: as §1
row,Binder,SPOT peptide array binding signal intensity
1,NQARKPFLLPATELS,≤ 0

# Target: SpBzz1-D1
# Experiment: as above
# Summary of the method: as §1
row,Binder,SPOT peptide array binding signal intensity
1,NQARKPFLLPATELS,≤ 0

# Target: SpBzz1-D2
# Experiment: as above
# Summary of the method: as §1
row,Binder,SPOT peptide array binding signal intensity
1,NQARKPFLLPATELS,≤ 0

# Target: SpCyk3
# Experiment: as above
# Summary of the method: as §1
row,Binder,SPOT peptide array binding signal intensity
1,NQARKPFLLPATELS,1

# Target: SpHof1
# Experiment: as above
# Summary of the method: as §1
row,Binder,SPOT peptide array binding signal intensity
1,NQARKPFLLPATELS,24.5

# Target: SpHof1-2
# Experiment: as above
# Summary of the method: as §1
row,Binder,SPOT peptide array binding signal intensity
1,NQARKPFLLPATELS,0.5

# Target: SpHof1-3
# Experiment: as above
# Summary of the method: as §1
row,Binder,SPOT peptide array binding signal intensity
1,NQARKPFLLPATELS,870

# Target: SpHse1
# Experiment: as above
# Summary of the method: as §1
row,Binder,SPOT peptide array binding signal intensity
1,NQARKPFLLPATELS,770

# Target: SpLsb1
# Experiment: as above
# Summary of the method: as §1
row,Binder,SPOT peptide array binding signal intensity
1,NQARKPFLLPATELS,11

# Target: SpLsb4
# Experiment: as above
# Summary of the method: as §1
row,Binder,SPOT peptide array binding signal intensity
1,NQARKPFLLPATELS,≤ 0

# Target: SpMyo1
# Experiment: as above
# Summary of the method: as §1
row,Binder,SPOT peptide array binding signal intensity
1,NQARKPFLLPATELS,≤ 0

# Target: SpNbp2
# Experiment: as above
# Summary of the method: as §1
row,Binder,SPOT peptide array binding signal intensity
1,NQARKPFLLPATELS,7

# Target: SpPex13
# Experiment: as above
# Summary of the method: as §1
row,Binder,SPOT peptide array binding signal intensity
1,NQARKPFLLPATELS,≤ 0

# Target: SpRvs167
# Experiment: as above
# Summary of the method: as §1
row,Binder,SPOT peptide array binding signal intensity
1,NQARKPFLLPATELS,≤ 0

# Target: SpSla1-D1-D2
# Experiment: as above
# Summary of the method: as §1
row,Binder,SPOT peptide array binding signal intensity
1,NQARKPFLLPATELS,≤ 0

# Target: SpSla1-D3
# Experiment: as above
# Summary of the method: as §1
row,Binder,SPOT peptide array binding signal intensity
1,NQARKPFLLPATELS,≤ 0

# Reference: the supplement of paper PMC4466140
